Data published in ChEMBL document CHEMBL3433997, “St. Jude Leishmania screening dataset” (2016).

Columns and labels:
Assay type in all cases: functional
[1] = target: Solute carrier family 2, facilitated glucose transporter member 1 (Homo sapiens) (UniProt P11166); test: ST_JUDE_LEISH: Cytotoxicity at 2uM final concentration against transgenic Leishmania Mexicana promastigotes LmGLUT1 that are glucose transport deficient and complemented with the human glucose transporter GLUT1. Activity is measured by DNA content using SYBR green in vitro
[2] = target: Hexose transporter 1 (Plasmodium falciparum) (UniProt O97467); test: ST_JUDE_LEISH: Cytotoxicity at 2uM final concentration against transgenic Leishmania Mexicana promastigotes LmPfHT that are glucose transport deficient and complemented with the Plasmodium falciparum hexose transporter. Activity is measured by DNA content using SYBR green in vitro
[3] = target: Glucose transporter (Leishmania mexicana) (UniProt O61059); test: ST_JUDE_LEISH: Cytotoxicity at 2uM final concentration against transgenic Leishmania Mexicana promastigotes LmGT2 that are glucose transport deficient and complemented with the L. Mexicana glucose transporter 2. Activity is measured by DNA content using SYBR green in vitro

Sequence of Solute carrier family 2, facilitated glucose transporter member 1 (Homo sapiens) (P11166 whole entry): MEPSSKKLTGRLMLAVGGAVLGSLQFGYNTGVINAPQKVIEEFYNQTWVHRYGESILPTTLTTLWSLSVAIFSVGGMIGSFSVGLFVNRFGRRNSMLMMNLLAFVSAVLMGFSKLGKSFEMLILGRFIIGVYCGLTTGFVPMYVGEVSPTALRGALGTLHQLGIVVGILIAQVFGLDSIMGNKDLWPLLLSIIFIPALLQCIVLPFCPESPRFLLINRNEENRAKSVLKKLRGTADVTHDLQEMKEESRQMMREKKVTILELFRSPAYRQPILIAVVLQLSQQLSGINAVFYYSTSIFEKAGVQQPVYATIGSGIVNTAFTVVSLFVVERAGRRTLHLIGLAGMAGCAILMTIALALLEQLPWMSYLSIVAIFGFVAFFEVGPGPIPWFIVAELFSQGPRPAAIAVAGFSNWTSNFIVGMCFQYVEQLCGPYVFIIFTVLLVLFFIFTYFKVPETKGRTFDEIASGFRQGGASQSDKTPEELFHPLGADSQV

Structure (SMILES) | inhibition [1] | inhibition [2] | inhibition [3]
COc1cccc(C(NC(=O)c2ccccc2)c2ccc3cccnc3c2O)c1 (centres undefined) | -0.96% | 2.16% | -1.64%
CNCCCNc1ccnc2cc(Cl)ccc12 | 3.07% | 4.53% | 5.03%
COc1ccc(-c2cccc(NC(=O)c3ccc(Cl)cc3)c2)cc1CN(C)CCN(C)C | 3.16% | 2.66% | 6.97%
Fc1cccc(COc2ccc(Nc3ncnc4sc(C#C[C@H]5CC[C@H](CNCC(F)(F)F)N5)cc34)cc2Cl)c1 | 1.63% | 1.52% | 1.3%
O=C(CCN(Cc1ccco1)c1nc(-c2ccc(F)cc2)nc2ccccc12)NC1CC1 | 4.96% | 1.65% | 9.67%
N#Cc1ccc(-c2cnc3ccc(NCc4ccc(S(N)(=O)=O)cc4)nn23)cc1 | 2.42% | 1.16% | 0.38%
c1cc(-c2ccc(CNCCCN3CCOCC3)cc2)cc(-c2nc3ccccc3[nH]2)c1 | 1.09% | -0.33% | 2.29%
NCCc1cccc(-c2cnc3[nH]cc(-c4ccc(C(=O)O)cc4)c3c2)c1 | 0.56% | 0.29% | 0.03%
CC1CN(Cc2ccc(-c3ccc(-c4nc5cc(F)ccc5[nH]4)s3)cc2)CC(C)O1 (centres undefined) | 5.96% | 4.68% | 3.99%
O=C(Nc1ccc(O)c(-c2nc3ccccc3[nH]2)c1)c1ccc([N+](=O)[O-])cc1 | -2.13% | -0.21% | 1.31%
CCCCNc1c(C(=O)OCC)c(C)nc2c1[nH]c1ccccc12 | 3.19% | 4.14% | -0.65%
CCN(C(=O)c1ccc(NC(=O)c2cccs2)cc1)c1nc2c(C)cccc2s1 | 1.43% | 4.28% | 2.9%
Cc1cnc(N2CCN(CCCN3CCCC3)CC2)nc1Oc1ccc(-n2ccnc2)cc1 | 2.28% | 2% | 3.96%
COc1cccc(COCC(O)CN(CCc2ccccn2)C(=O)c2ccccc2F)c1 (centres undefined) | 2.13% | 2.79% | 2.65%
CCCCCCNC[C@@H](O)[C@H](Cc1ccccc1)NC(=O)c1cc(NCC)cc(N2CCCCS2(=O)=O)c1 | 1.43% | 1.73% | 5.06%
O=C(NCc1ccccc1)c1nn(CCCN2CCC(N3CCCC3)CC2)cc1-c1ccc(Cl)c(Cl)c1 | 4.94% | 0.77% | 0.9%
COc1cc2nccc(Nc3ccc(NC(=O)c4ccc(C)cc4)c(O)c3)c2cc1OC | 6.88% | 9.16% | 2.92%
Clc1ccc(CNC2CCN(CC3CCCCC3)CC2)cc1 | 5.87% | 11.2% | 10.2%
CC(=O)NCCCCC1NC2(C(=O)N(Cc3ccc(C(C)(C)C)cc3)c3ccccc32)C2C(=O)N(C3CCCCC3)C(=O)C12 (centres undefined) | -1.24% | -3.01% | -0.43%

Structure (SMILES) | inhibition [1] | inhibition [2] | inhibition [3]
COc1ccc(OC)c2c1CCN(C)C2Cc1cccc2ccccc12 (centres undefined) | 3.52% | 3.87% | 1.61%
CN1CCC(NCc2ccc(S(=O)(=O)Nc3ccc(Oc4cccc(Cl)c4)cc3)cc2)CC1 | 1.15% | 1.05% | 0.97%
CS(=O)(=O)c1ccc(CCNCc2ccc(-c3ccc(CN(C(=O)C4CC(=O)c5ccccc54)C4Cc5ccccc5C4)cc3)nc2)cc1 (centres undefined) | 1.52% | -0.58% | -0.89%
CCCN1CCN(CCCNC(=O)c2cc3c(-c4ccc(Cl)cc4)nn(C)c3s2)CC1 | 18.3% | 17.4% | 10.2%
O=C(Nc1ccc(Cl)cc1)Nc1cccc(-c2cccc(-c3nc4cc(C(F)(F)F)ccc4[nH]3)c2)c1 | -0.58% | -0.83% | -2.27%
NC1=NC(c2ccccc2)(c2ccccc2)C(=O)N1CC1CCC1 | 0.06% | 2.21% | 0.31%
O=C(NCCN1CCCC1)c1ccc(-c2cccc(-c3nc4cc(F)ccc4[nH]3)c2)cc1 | -0.16% | 0% | -0.53%
Cc1ccc(CNC(=O)[C@H](CCCN)Nc2cc(C)nc(Nc3ccccc3)n2)cc1 | 6.17% | 5.71% | 7.78%
COc1ccc(C(=O)CC(=O)c2ccc(OC)cc2OC)c(OC)c1 | 6.03% | 4.03% | 4.43%
O=C(Nc1ccc(-c2cccc(-c3nc4cc(F)ccc4[nH]3)c2)cc1)c1ccncc1 | 13.9% | 14.2% | 12.9%
COc1ccc2nccc([C@@H](O)CN3CCC(NCCc4c[nH]c5ccccc45)CC3)c2c1 | 9.59% | 11% | 7.8%
CN(C)CCN1CCN(CCCN2c3ccccc3Sc3ccc(C(F)(F)F)cc32)CC1 | 3.37% | 3.77% | 3.66%
Cc1ccc(CN2CCN(Cc3cccc(NC(=O)c4cccs4)c3)CC2)cc1C | 2.28% | 2.39% | 1.91%
CCc1c(C)nc(-n2nc(C)cc2NC(=O)CC(c2ccccc2)c2ccccc2)[nH]c1=O | -2.32% | -2.23% | -4.35%
COc1ccc(Nc2nc(C)cc(NCc3ccc(-c4c(C)noc4C)cc3)n2)cc1 | 17.4% | 13.9% | 2.01%
NC(=O)C1CCN(Cc2ccc(-c3ccc(-c4nc5cc(C(F)(F)F)ccc5[nH]4)cc3)cc2)CC1 | 4.65% | 2.32% | 3.93%
CCCCN1CCN(c2cc(NS(=O)(=O)c3ccc(C(=O)Nc4ccc(C(F)(F)F)cc4)cc3)ccc2OC)CC1 | 3.79% | 5.5% | 0.69%
COc1ccc(NC(=O)c2ccc3cc4ccccc4cc3c2)cc1N1CCN(C)CC1 | 0.49% | -0.55% | 0.74%
COc1ccc(Cn2cncc2CN(CCC(C)C)C(=O)c2ccc(Cl)nc2Cl)cc1 | 2.52% | 2.14% | 2.49%
